Test results reported in PubChem BioAssay (NCI).
“And” between values parts separate entries of the source, which are not always exact repeats. Equal values may be shown once. About 83,000 compounds went through this panel and 20% of them were active in at least one assay; those are over-represented in the sample as a whole.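 Testing used 96-well plates and a 48-hour single-concentration exposure. Example: -40 means 40% of the starting cells died.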 The source made the active and inactive calls. The calls were made as follows: active = growth percent below 10; inactive = the rest.

Columns and labels:
Test in all cases: NCI-60 one-dose screen, 48 h (100 = growth as untreated, 0 = no growth, -100 = all killed)
Conditions in all cases: 10 µM unless noted
T-47D breast = system: T-47D breast
BT-549 breast = system: BT-549 breast
MDA-MB-435 melanoma = system: MDA-MB-435 melanoma
SW-620 colon = system: SW-620 colon
MCF7 breast = system: MCF7 breast
HCT-116 colon = system: HCT-116 colon
HCC-2998 colon = system: HCC-2998 colon
KM12 colon = system: KM12 colon

Row | Structure (SMILES) | growth (T-47D breast) | growth (BT-549 breast) | growth (MDA-MB-435 melanoma) | growth (SW-620 colon) | growth (MCF7 breast) | growth (HCT-116 colon) | growth (HCC-2998 colon) | growth (KM12 colon)
1 | COc1cc(/C=C2/C=C(c3ccc(C(C)(C)C)cc3)N(CCc3ccc(S(N)(=O)=O)cc3)C2=O)cc(OC)c1OC | 18.2% (inactive) | 48.1% (inactive) | 52.8% (inactive) | 63.3% (inactive) | 13.1% (inactive) | 23.5% (inactive) | 32.2% (inactive) | 43.8% (inactive)
2 | CCCCn1c(C(=O)c2c[nH]c3ccccc23)n[nH]c1=S | 77.5% (inactive) | 114% (inactive) | 98.7% (inactive) | 101% (inactive) | 73.2% (inactive) | 92.4% (inactive) | 101% (inactive) | 92.2% (inactive)
3 | CC(C)(C)c1cc(C(C)(C)c2ccccc2)cc(Cc2cc(C(C)(C)c3ccccc3)cc(C(C)(C)C)c2O)c1O | 95.3% (inactive) | 93.1% (inactive) | 115% (inactive) | 104% (inactive) | 94.6% (inactive) | 93.1% (inactive) | 107% (inactive) | 106% (inactive)
4 | Cc1ccc(C(=O)Nc2nc3c(s2)CN(Cc2ccccc2)CC3)cn1 | 83.8% (inactive) | 94.9% (inactive) | 7.68% (active) | 69.8% (inactive) | 64% (inactive) | 80.7% (inactive) | 77.9% (inactive) | 49.6% (inactive)
5 | CS(=O)(=O)Nc1cc(-c2ccc3ncnc(Nc4ccc(F)c(Cl)c4)c3c2)cnc1Cl | -7.45% (active) | -21.7% (active) | 9.94% (active) | 13.8% (inactive) | 5.44% (active) | 1.28% (active) | 16.1% (inactive) | 7.66% (active)
6 | Cc1nc(Nc2ncc(C(=O)Nc3c(C)cccc3Cl)s2)cc(N2CCN(CCO)CC2)n1 | 40.8% (inactive) and -2.8% (active) | 55.3% (inactive) and 32.2% (inactive) | 62.6% (inactive) and 27.1% (inactive) | 103% (inactive) and 52.6% (inactive) | 66.1% (inactive) and 54.4% (inactive) | 40.7% (inactive) and 2.99% (active) | 110% (inactive) and 81% (inactive) | 81.3% (inactive) and 28.1% (inactive)
7 | COc1ccc(Nc2ncnc3ccc(-c4cncc(NS(C)(=O)=O)c4)cc23)cc1Cl | -13.6% (active) | 24.5% (inactive) | 49.1% (inactive) | 37.7% (inactive) | 15% (inactive) | 19.1% (inactive) | 49.3% (inactive) | 61% (inactive)
8 | Cc1cc(N2CCN(CC(=O)Nc3ccc4c(ccn4Cc4ccccc4)c3)CC2)nc(N2CCCCCC2)n1 | 42.7% (inactive) | 65.1% (inactive) | 60.7% (inactive) | 56.8% (inactive) | 20.5% (inactive) | 38.8% (inactive) | 64.5% (inactive) | 37.6% (inactive)
9 | N=C1/C(=C2\NC3C=CC=CC3S2)C(c2ccc(Cl)cc2)C2C(=O)N(c3ccccc3)C(=S)N12 (centres undefined) | 102% (inactive) | 95.4% (inactive) | 108% (inactive) | 104% (inactive) | 94.1% (inactive) | 101% (inactive) | 99.1% (inactive) | 108% (inactive)
10 | O=C(CCl)N(O)c1ccc(/C=C/c2ccccc2)cc1 | 63.8% (inactive) and 59.5% (inactive) | 73.5% (inactive) and 62.4% (inactive) | 97.2% (inactive) and 90% (inactive) | 74.3% (inactive) and 53.5% (inactive) | 49.2% (inactive) and 42.5% (inactive) | 69.1% (inactive) and 51.7% (inactive) | 75.7% (inactive) and 89.3% (inactive) | 102% (inactive) and 91.6% (inactive)
11 | CCOC(=O)c1c(-c2ccc(OC)cc2)c(C#N)c2c(C#N)c(N)nn2c1N | 12% (inactive) | 37% (inactive) | -38.2% (active) | 26.9% (inactive) | 13.2% (inactive) | 16% (inactive) | 62.9% (inactive) | 23.6% (inactive)
12 | Cc1ccc(-c2nc3nc(-c4ccc(Cl)cc4)nc(N4CCCNCC4)c3o2)cc1 | -36.5% (active) | 99.4% (inactive) | -81.1% (active) | -81.9% (active) | -79.4% (active) | -75.6% (active) | -78.8% (active) | -88.7% (active)
13 | NNCCc1ccccc1 | 106% (inactive) and 95.2% (inactive) | 103% (inactive) and 107% (inactive) | 109% (inactive) and 97.2% (inactive) | 106% (inactive) and 94.6% (inactive) | 98.5% (inactive) and 86.6% (inactive) | 103% (inactive) and 93.5% (inactive) | 110% (inactive) and 98.5% (inactive) | 111% (inactive) and 99.5% (inactive)
14 | N=c1c2c(-c3ccccc3)c(-c3ccccc3)oc2ncn1NC(=O)c1cccnc1 | 96.2% (inactive) | 103% (inactive) | 104% (inactive) | 106% (inactive) | 98.5% (inactive) | 96.1% (inactive) | 118% (inactive) | 95.6% (inactive)
15 | O=C(Nc1ccc(Cl)c(Cl)c1)Nc1ccc(Cl)c(Cl)c1 | -51.5% (active) and 12.6% (inactive) | -83.3% (active) and 37.7% (inactive) | -80.9% (active) and 13.6% (inactive) | -60.5% (active) and 19.3% (inactive) | -75.9% (active) and 13.6% (inactive) | -89.9% (active) and 4.25% (active) | -95.9% (active) and 22.8% (inactive) | -96.3% (active) and 14% (inactive)
16 | CCN(C(=O)N1CCN(c2cc3c(cc2F)c(=O)c(C(=O)O)cn3C2CC2)CC1)c1nc(-c2ccccc2)cs1 | 55.4% (inactive) | -9.57% (active) | 27.3% (inactive) | 23.3% (inactive) | 14.9% (inactive) | 6.31% (active) | 21% (inactive) | 21.1% (inactive)
17 | Nc1nc(N)c2c(n1)NC(c1ccc(Cl)cc1)CC(c1cccc(Nc3ccncc3)c1)=N2 (centres undefined) | 77.6% (inactive) | 110% (inactive) | 42.7% (inactive) | 30% (inactive) | 49.4% (inactive) | 21.9% (inactive) | 72.1% (inactive) | 63.7% (inactive)
18 | Cc1ccc(C(=O)N(CCCN)[C@@H](c2nc3cc(Cl)ccc3c(=O)n2Cc2ccccc2)C(C)C)cc1 | -41.7% (active) | 24.2% (inactive) | -89.9% (active) | -77.6% (active) | -61.2% (active) | -77.9% (active) | -74.4% (active) | -45.8% (active)
19 | Clc1nccc2c(-c3csc(-c4c[nH]c5ccc(Br)cc45)n3)c[nH]c12 | 17.7% (inactive) | 53.2% (inactive) | 36.9% (inactive) | -31.1% (active) | 23.7% (inactive) | 22.8% (inactive) | 27.8% (inactive) | 17.1% (inactive)
20 | O=C(/C=C/c1cccs1)Nc1ncc(Cc2ccc(Cl)c(Cl)c2)s1 | 49% (inactive) | 80.9% (inactive) | -23.2% (active) | 37.5% (inactive) | 26.8% (inactive) | 45.2% (inactive) | 53.8% (inactive) | 22% (inactive)
21 | O=C(CCl)n1nnnc1Cc1ccccc1 | 98.8% (inactive) | 93.7% (inactive) | 103% (inactive) | 101% (inactive) | 101% (inactive) | 102% (inactive) | 94.6% (inactive) | 116% (inactive)
22 | CC1=CC=C(NC(=O)/C=C/c2ccccc2)CC1Nc1nccc(-c2cccnc2)n1 (centres undefined) | 48.1% (inactive) | 74.5% (inactive) | -48.5% (active) | 27% (inactive) | 18% (inactive) | 14.5% (inactive) | 70.5% (inactive) | 26.4% (inactive)
23 | CC(=O)c1nn(-c2ccccc2)/c(=N/N=Cc2cn(-c3ccccc3)nc2-c2cc3ccccc3oc2=O)s1 | 89.1% (inactive) | 105% (inactive) | 103% (inactive) | 104% (inactive) | 91.5% (inactive) | 97.6% (inactive) | 108% (inactive) | 106% (inactive)
24 | CONC1=Nc2cc(NC(N)=NCc3ccccc3)c(N(C)C3CCCCC3)cc2OC1 | 63.7% (inactive) | 92% (inactive) | 73% (inactive) | 75% (inactive) | 36.1% (inactive) | 45.8% (inactive) | 22.1% (inactive) | 61.5% (inactive)
25 | Cc1nc(-n2[nH]c(=O)ccc2=O)sc1N=Nc1ccccc1 | 94% (inactive) | 95.7% (inactive) | 102% (inactive) | 98.1% (inactive) | 94.2% (inactive) | 97.5% (inactive) | 115% (inactive) | 108% (inactive)
26 | CC(=O)N1N=C(c2ccc(Nc3nc(Nc4ccc(F)cc4)nc(Nc4ccc(F)cc4)n3)cc2)CC1c1ccccc1 (centres undefined) | 56.2% (inactive) | 120% (inactive) | 105% (inactive) | 95.7% (inactive) | 66.2% (inactive) | 80.7% (inactive) | 94.3% (inactive) | 89.1% (inactive)
27 | Cc1c(C(=O)OCCCCOC(=O)c2c(C)n(C)c3scc[n+]23)[n+]2ccsc2n1C | 97.1% (inactive) | 110% (inactive) | 109% (inactive) | 125% (inactive) | 100% (inactive) | 107% (inactive) | 115% (inactive) | 118% (inactive)
28 | Cc1ccc2c(c1)C(C)Cc1c(ncnc1-n1cnc3cc(C)ccc31)N2C (centres undefined) | 55.9% (inactive) | -0.751% (active) | 4.21% (active) | 22.7% (inactive) | 12.6% (inactive) | 11.2% (inactive) | 21.7% (inactive) | 16.5% (inactive)
